Measurements reported in PubChem BioAssay AID2562 (National Center for Advancing Translational Sciences (NCATS), 2010).
Results filed as inconclusive are left out. Calls follow the shape of the dose curve; as a rule, active = well fitted curve in the direction sought with a large enough effect; inconclusive = small, poorly fitted or top-dose-only effect, or effect the other way, or another doubt; inactive = no such curve, though single readings can be large or run the other way.

Each compound was assayed against Pyruvate kinase PKLR (Homo sapiens) (UniProt P30613) (assay: Secondary LDH Assay for Activators of Human Reticulocyte Pyruvate Kinase: for Probe SAR). Conditions: purified hPK-R, LDH-coupled NADH fluorescence kinetic; series mostly up to 58.4 µM; activity change, positive = activation: at the top concentration.
Sequence of Pyruvate kinase PKLR (Homo sapiens) (P30613 whole entry, looked up): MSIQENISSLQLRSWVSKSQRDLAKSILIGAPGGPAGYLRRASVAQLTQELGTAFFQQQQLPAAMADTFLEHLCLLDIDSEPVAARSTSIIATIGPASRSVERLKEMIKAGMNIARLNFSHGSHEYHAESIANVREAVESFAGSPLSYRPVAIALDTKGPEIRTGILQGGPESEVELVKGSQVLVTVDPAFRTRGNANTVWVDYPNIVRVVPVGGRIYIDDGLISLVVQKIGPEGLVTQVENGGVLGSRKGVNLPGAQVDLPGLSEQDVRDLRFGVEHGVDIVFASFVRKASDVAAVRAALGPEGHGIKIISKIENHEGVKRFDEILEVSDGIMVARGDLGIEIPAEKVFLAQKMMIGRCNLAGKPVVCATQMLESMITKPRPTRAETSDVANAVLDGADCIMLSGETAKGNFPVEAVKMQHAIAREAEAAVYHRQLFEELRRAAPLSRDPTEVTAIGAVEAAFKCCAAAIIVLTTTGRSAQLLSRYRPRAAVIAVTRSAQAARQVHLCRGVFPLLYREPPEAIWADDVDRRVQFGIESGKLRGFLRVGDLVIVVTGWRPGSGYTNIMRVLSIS
Excerpt: NIH Chemical Genomics Center [NCGC] Wael M. Rabeh, Lyudmila Nedyalkova and Hee-Wan Park [Structural Genomics Consortium, 100 College St. Toronto, Ontario, Canada] NCGC Assay Overview: Human pyruvate kinase reticulocyte (hPK-R) enzyme was supplied as a highly purified (>95% pure) preparation from Structural Genomics Consortium in Toronto (Ontario, Canada) and a secondary assay was used to evaluate compounds. This assay couples the formation of pyruvate from hPK-R using lactate dehydrogenase (LDH) and NADH. The depletion of NADH is followed in a fluorescent-based kinetic assay that follows the formation of pyruvate to lactate, as catalyzed LDH. Pyruvate kinase substrates, PEP and ADP, were present in the assay at 0.1 mM and 4 mM respectively. In this kinetic assay initial rates were determined by following the fluorescence of NADH depletion.
NCGC Assay Protocol Summary: Three uL of substrate mix (final concentration, 50 mM Tris-Cl pH 8.0, 200 mM KCl, 15 mM MgCl2, 0.1 mM PEP, 4.0 mM ADP, and 0.2 mM NADH) was dispensed into black-solid 1536 well plates. 23 nL of compounds were delivered by a pin tool and 1 uL of enzyme mix (final concentrations, 10 nM hPK-R and 1 uM of LDH) was added. Plates were immediately placed in ViewLux (Perkin Elmer) and NADH fluorescence was determined at 30 second exposure intervals for between 3 and 6 minutes. Data were normalized to the uninhibited and EC100 activation using known activators such as fructose-bis-phosphate.

Activity change, positive = activation, inactive:
O=C1c2ccccc2C(=O)N1c1ccncc1 7.23%, Cc1ccc(NC(=O)c2ccc3c(c2)CCC(=O)N3)cc1C -10.1%, O=C1c2ccccc2C(=O)N1c1cccnc1 14%, COc1ccc(Nc2c(-c3ccc(C)o3)nc3ccccn23)cc1 6.46%, O=C1CCc2cc(S(=O)(=O)Nc3ccccc3-c3ccccc3)ccc2N1 1.21%, Cc1cc(N2C(=O)c3ccccc3C2=O)no1 11.2%, Cc1ccc(N(C)S(=O)(=O)c2ccc3c(c2)CCC(=O)N3)cc1C 10.7%, O=C1CCc2cc(S(=O)(=O)Nc3ccccc3F)ccc2N1 13.6%, Cc1ccc(NS(=O)(=O)c2ccc3c(c2)n(C)c(=O)n3C)cc1C 1.98%, Cc1ccc(NS(=O)(=O)c2ccc3c(c2)NC(=O)CO3)cc1C 19.8%, O=C1CCc2cc(S(=O)(=O)Nc3cccc(F)c3)ccc2N1 10.9%, O=C1CCc2cc(S(=O)(=O)Nc3ccccc3Cl)ccc2N1 3.72%, O=S(=O)(c1ccc2c(c1)OCCO2)N1CCN(S(=O)(=O)c2c(F)cccc2F)CC1 -1.4%, CCNc1cccc(S(=O)(=O)N2CCN(S(=O)(=O)c3ccc4c(c3)OCCO4)CC2)c1 -1.39%, Cc1ccc(N2C(=O)c3ccccc3C2=O)c(C)c1 -7.03%, COc1ccc(NS(=O)(=O)c2ccc3c(c2)CCC(=O)N3)cc1 3.97%, CC(=O)Nc1cccc(S(=O)(=O)Nc2ccc(C)c(C)c2)c1 2.66%, O=C1c2ccccc2C(=O)N1c1noc2ccccc12 2.08%, O=S1(=O)N=C(Oc2ccccc2Cl)c2ccccc21 7.37%, O=S1(=O)N=C(Oc2ccc(Cl)cc2)c2ccccc21 11.9%, Cc1ccc(NS(=O)(=O)c2cc3c(cc2-c2ccccc2)NC(=O)CO3)cc1C -2.67%, Cc1ccc(NS(=O)(=O)c2ccc(F)cc2)cc1C 18.4%, Cc1ccc(NS(=O)(=O)c2cc3c(cc2/C=C/c2ccccc2)NC(=O)CO3)cc1C 7.5%, Cc1ccc(NS(=O)(=O)c2cc3c(cc2Br)NC(=O)CO3)cc1C 8.76%, Cc1ccc(NS(=O)(=O)c2cc3c(cc2C)OCC(=O)N3)cc1C 9.35%, COc1ccc(N2C(=O)c3ccccc3C2=O)cc1 15.9%, O=C1c2ccccc2C(=O)N1C1CCCCC1 -3.06%, CCCCN1C(=O)c2ccccc2C1=O -5.61%, Cc1ccc(NS(=O)(=O)c2ccc3c(c2)CCC(=O)N3)cc1 4.72%, Cc1ccc(NS(=O)(=O)c2cc3c(cc2C)NC(=O)CO3)cc1C 27.4%, COc1ccccc1OC1=NS(=O)(=O)c2ccccc21 7.5%, O=S1(=O)N=C(Oc2ccccc2)c2ccccc21 7.61% [at 82.8 µM], O=C1CCc2cc(S(=O)(=O)Nc3cccc(Cl)c3)ccc2N1 1.31%, Cc1ccccc1OC1=NS(=O)(=O)c2ccccc21 4.32%, Nc1cc(S(=O)(=O)N2CCN(S(=O)(=O)c3ccc4c(c3)OCCO4)CC2)ccn1 -4.54%, O=C1c2ccccc2C(=O)N1c1ccccc1O 5.76%, COc1cccc(Cn2ncc3c4sc(S(C)=O)cc4n(C)c3c2=O)c1 (stereo not given) 11.4%, COc1ccccc1N1C(=O)c2ccccc2C1=O 8.45%, O=C1c2ccccc2C(=O)N1c1cccc2ccncc12 -0.363%, COc1ccc(S(=O)(=O)Nc2ccc(C)c(C)c2)cc1 16.3%
